Inconclusive results are not listed. Calls of active or inactive are those of the source. Unless noted, no cut-off is given here; in the data, nearly all actives have IC50 up to about 30 µM.
Assay: SU-DIPG-VI glioma cell viability, MIPE4.0 library, CellTiter-Glo luminescence, qHTS (AID 1347066; cut-off not given, nearly all actives have AC50 up to about 30 µM;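 note: cells exposed to compound for 48 hours before readout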)
Conditions: CellTiter-Glo ATP luminescence

Row | Compound | outcome | AC50
1 | Nc1ccn([C@@H]2O[C@H](CO)[C@@H](O)C2(F)F)c(=O)n1 | inactive | 
2 | N#C/C(=C1/Nc2ccccc2S1)c1ccnc(OCc2ccc(CN3CCOCC3)cc2)n1 |  | 0.743 µM (active)
3 | CC[C@@H]([C@H](C)O)n1ncn(-c2ccc(N3CCN(c4ccc(OCC5CO[C@@](Cn6cncn6)(c6ccc(F)cc6F)C5)cc4)CC3)cc2)c1=O (some centres not stated) | inactive | 
4 | N#Cc1ccc(COC[C@H]2O[C@@H](n3c(NCc4ccc(Cl)c(Cl)c4)nc4c(N)ncnc43)[C@H](O)[C@@H]2O)cc1 | inactive | 
5 | CN1c2ccccc2C(=O)N2CCc3c([nH]c4ccccc34)C21 (configuration not stated) | inactive | 
6 | O=c1ccn([C@@H]2O[C@H](CO)[C@@H](O)[C@@H]2F)c(=O)[nH]1 | inactive | 
7 | O=C1NC(=O)[C@@H](c2cn3c4c(cccc24)CCC3)[C@@H]1c1c[nH]c2ccccc12 |  | 23.5 µM (active)
8 | CN(C)CC(=O)N1CCC(c2ccc(NC(=O)c3ncc(C#N)[nH]3)c(C3=CCCCC3)c2)CC1 |  | 18.7 µM (active)
9 | CNc1nc(Nc2ccc(C(=O)N3CCOCC3)cc2OC)ncc1Cl | inactive | 
10 | CNC(=O)c1cc(Oc2ccc(NC(=O)Nc3ccc(Cl)c(C(F)(F)F)c3)c(F)c2)ccn1 |  | 9.35 µM (active)

Assay: JHH-DIPG-1 glioma cell viability, MIPE5.0 library, CellTiter-Glo luminescence, qHTS (AID 1347067; cut-off not given, nearly all actives have AC50 up to about 26 µM;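 note: cells exposed to compound for 48 hours before readout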)
Conditions: JHH-DIPG-1 glioma viability, CellTiter-Glo ATP luminescence

Row | Compound | AC50 | outcome
11 | CNC(=O)c1cc(COc2nnc(Nc3ccc(Cl)cc3)c3ccoc23)ccn1 | 5.9 µM (active) | 
12 | Nc1ccn([C@@H]2O[C@H](CO)[C@@H](O)C2(F)F)c(=O)n1 |  | inactive
13 | N#C/C(=C1/Nc2ccccc2S1)c1ccnc(OCc2ccc(CN3CCOCC3)cc2)n1 | 20.9 µM (active) | 
14 | CC(C)=CCC/C(C)=C/CC/C(C)=C/CSc1ccccc1C(=O)O |  | inactive
15 | N#Cc1ccc(COC[C@H]2O[C@@H](n3c(NCc4ccc(Cl)c(Cl)c4)nc4c(N)ncnc43)[C@H](O)[C@@H]2O)cc1 | 18.6 µM (active) | 
16 | CC(=O)Oc1cc2c(s1)CCN(C(C(=O)C1CC1)c1ccccc1F)C2 (configuration not stated) |  | inactive
17 | CN1c2ccccc2C(=O)N2CCc3c([nH]c4ccccc34)C21 (configuration not stated) | 5.25 µM (active) | 
18 | CC[C@H](CC#N)OC(=O)N[C@@H](C)c1cccc(NC(=O)Nc2ccc(-c3cnco3)c(OC)c2)c1 | 2.63 µM (active) | 
19 | CCC(=C/[C@H](C)C/C=C/C(C)=C/[C@@H](C)C(=O)[C@@H](C)[C@H](O)[C@@H](C)C/C(C)=C/C(=O)O)/C=C/[C@@H]1OC(=O)C=C[C@@H]1C | 18.6 µM (active) | 
20 | O=c1ccn([C@@H]2O[C@H](CO)[C@@H](O)[C@@H]2F)c(=O)[nH]1 |  | inactive
21 | Clc1ccc2ncc(-c3cccc(NC4CNC4)n3)n2c1 |  | inactive
22 | CN(C)CC(=O)N1CCC(c2ccc(NC(=O)c3ncc(C#N)[nH]3)c(C3=CCCCC3)c2)CC1 |  | inactive
23 | O=C(CCCCCCC(=O)Nc1ccc([C@H]2O[C@@H](CSc3nc(-c4ccccc4)c(-c4ccccc4)o3)C[C@@H](c3ccc(CO)cc3)O2)cc1)NO |  | inactive
24 | CC(C)(O)CC(=O)NCCn1ccc2ncnc(Nc3ccc(Oc4cccc(C(F)(F)F)c4)c(Cl)c3)c21 | 20.9 µM (active) | 
25 | CO[C@@H]1[C@@H](O)[C@H](O)[C@@H](n2c3c(Cl)cccc3c3c4c(c5c6cccc(Cl)c6[nH]c5c32)C(=O)NC4=O)O[C@H]1CO | 2.63 µM (active) | 

Assay: SU-DIPG-XXV glioma cell viability, MIPE5.0 library, qHTS (AID 1347068);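 for IC50: cells exposed to compound for 48 hours before viability readout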
Conditions: not given

Row | Compound | outcome | IC50
26 | Nc1ccn([C@@H]2O[C@H](CO)[C@@H](O)C2(F)F)c(=O)n1 | inactive | 
27 | CC(C)=CCC/C(C)=C/CC/C(C)=C/CSc1ccccc1C(=O)O | inactive | 
28 | CC(=O)Oc1cc2c(s1)CCN(C(C(=O)C1CC1)c1ccccc1F)C2 (configuration not stated) | inactive | 
29 | OCCn1cc(-c2ccc3c(c2)CC/C3=N\O)c(-c2ccncc2)n1 | inactive | 
30 | CC[C@H](CC#N)OC(=O)N[C@@H](C)c1cccc(NC(=O)Nc2ccc(-c3cnco3)c(OC)c2)c1 |  | 14.8 µM (active)
31 | CNc1nccc(-c2cccnc2Oc2cc(C(=O)Nc3cccc(C(F)(F)F)c3)ccc2C)n1 |  | 13.2 µM (active)
32 | CCC(=C/[C@H](C)C/C=C/C(C)=C/[C@@H](C)C(=O)[C@@H](C)[C@H](O)[C@@H](C)C/C(C)=C/C(=O)O)/C=C/[C@@H]1OC(=O)C=C[C@@H]1C |  | 0.833 µM (active)
33 | O=c1ccn([C@@H]2O[C@H](CO)[C@@H](O)[C@@H]2F)c(=O)[nH]1 | inactive | 
34 | Clc1ccc2ncc(-c3cccc(NC4CNC4)n3)n2c1 | inactive | 
35 | CN(C)CC(=O)N1CCC(c2ccc(NC(=O)c3ncc(C#N)[nH]3)c(C3=CCCCC3)c2)CC1 | inactive | 
36 | Nc1cccc(-c2cc3c(Oc4cccc(O)c4)ncnc3[nH]2)c1 |  | 8.33 µM (active)
37 | CNc1nc(Nc2ccc(C(=O)N3CCOCC3)cc2OC)ncc1Cl | inactive | 
38 | O=C(CCCCCCC(=O)Nc1ccc([C@H]2O[C@@H](CSc3nc(-c4ccccc4)c(-c4ccccc4)o3)C[C@@H](c3ccc(CO)cc3)O2)cc1)NO | inactive | 
39 | CC(C)(O)CC(=O)NCCn1ccc2ncnc(Nc3ccc(Oc4cccc(C(F)(F)F)c4)c(Cl)c3)c21 |  | 23.5 µM (active)
40 | CO[C@@H]1[C@@H](O)[C@H](O)[C@@H](n2c3c(Cl)cccc3c3c4c(c5c6cccc(Cl)c6[nH]c5c32)C(=O)NC4=O)O[C@H]1CO | inactive | 
41 | CNC(=O)c1cc(Oc2ccc(NC(=O)Nc3ccc(Cl)c(C(F)(F)F)c3)c(F)c2)ccn1 |  | 20.9 µM (active)
42 | CS(=O)(=O)N1CCc2c(-c3cnc(N)nc3)nc(N3CCOCC3)nc21 |  | 0.934 µM (active)

Reference: PubChem BioAssay
